Consider seven molecules from PubChem BioAssay (EPA / NIEHS).

Settings in all cases: mRNA level, 48 h; actives raise or lower the signal
Read-out in assay [1]: ABC Transporter (ABCC2), ABCC2 (gene 1244)
Kind of assay: LTEA_HepaRG_ABCC2: Life Technologies and Expression Analysis (LTEA) Assay for ABC Transporter (ABCC2) using HepaRG (AID 2283464). In a few lines: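 After plating and 48 h culture, HepaRG medium is replaced with serum-free induction medium and chemicals are added (8 concentrations, max 100 uM, 0.5% DMSO) for 48 h. Total RNA then undergoes qRT-PCR for ABCC2 with housekeeping normalization.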

Read-out in assay [2]: Broad substrate specificity ATP-binding cassette transporter ABCG2 (Homo sapiens) (UniProt Q9UNQ0)
Description: LTEA_HepaRG_ABCG2: Life Technologies and Expression Analysis (LTEA) Assay for ABC Transporter (ABCG2) using HepaRG (AID 2283465). The method, boiled down:
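ABCG2 transcript was quantified by TaqMan qRT-PCR against three housekeeping genes in HepaRG cells. Cells were treated in duplicate for 48 h across an 8-point half-log series up to 100 uM, with 0.5% DMSO vehicle. Gain or loss versus DMSO was fit.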

Read-out in assay [3]: ATP-citrate lyase (ACLY), ACLY (gene 47)
Kind of assay: LTEA_HepaRG_ACLY: Life Technologies and Expression Analysis (LTEA) Assay for ATP-citrate lyase (ACLY) using HepaRG (AID 2283466). In a few lines:
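ACLY mRNA quantified by qRT-PCR on Fluidigm arrays against three housekeeping genes, after 48 h chemical treatment of HepaRG cells (top concentration 100 uM, half-log steps, 0.5% DMSO vehicle). Up- or down-regulation fitted relative to DMSO.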

Read-out in assay [4]: Peroxisomal acyl-coenzyme A oxidase 1 (ACOX1) gene, ACOX1 (gene 51)
Description: LTEA_HepaRG_ACOX1: Life Technologies and Expression Analysis (LTEA) Assay for Peroxisomal acyl-coenzyme A oxidase 1 (ACOX1) gene using HepaRG (AID 2283467). The method, boiled down:
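ACOX1 transcript levels were quantified by TaqMan qRT-PCR against three housekeeping genes after 48 h chemical exposure of differentiated human HepaRG cells. Exposure used eight half-log steps topping at 100 uM, 0.5% DMSO vehicle, in duplicate. Bidirectional curve fits were made relative to DMSO.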

Read-out in assay [5]: Alkaline Phosphatase, Placental (ALPP) gene, ALPP (gene 250)
Description: LTEA_HepaRG_ALPP: Life Technologies and Expression Analysis (LTEA) Assay for Alkaline Phosphatase, Placental (ALPP) gene using HepaRG (AID 2283468).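 As to AC50: differentiated human HepaRG liver cells in serum-free induction medium.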 The method, boiled down: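 Using human liver HepaRG cells, chemicals are tested in duplicate over 48 h at half-log concentrations topping at 100 uM; phenobarbital 1 mM serves as induction control. ALPP mRNA change by qRT-PCR, bidirectional fit against vehicle.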

Read-out in assay [6]: Bcl-2 (BAX) gene, BAX (gene 581)
Kind of assay: LTEA_HepaRG_BAX: Life Technologies and Expression Analysis (LTEA) Assay for Bcl-2 (BAX) gene using HepaRG (AID 2283470). The method, boiled down: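 qRT-PCR read-out of BAX mRNA, normalized to three housekeeping genes, after 48 h chemical exposure of human HepaRG cells in serum-free induction medium; eight-point half-log series, top 100 uM, 0.5% DMSO vehicle; bidirectional fit versus DMSO.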

Read-out in assay [7]: adenosine kinase (ADK) gene, ADK (gene 132)
Description: LTEA_HepaRG_ADK: Life Technologies and Expression Analysis (LTEA) Assay for adenosine kinase (ADK) gene using HepaRG (AID 2283471). The method, boiled down: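 Following 48 h exposure of HepaRG cells in 0.5% DMSO (top concentration 100 uM, duplicate wells), ADK mRNA induction or suppression was measured by qRT-PCR, normalised to ACTB/GAPDH/POLR2A, and fitted bidirectionally relative to vehicle.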

Read-out in assay [8]: Alpha-fetoprotein (AFP) gene, AFP (gene 174)
Kind of assay: LTEA_HepaRG_AFP: Life Technologies and Expression Analysis (LTEA) Assay for Alpha-fetoprotein (AFP) gene using HepaRG (AID 2283472). The method, boiled down: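 qRT-PCR (Fluidigm TaqMan) readout of AFP transcript, normalized to three housekeeping genes, fitted bidirectionally against 0.5% DMSO baseline. HepaRG cells received chemicals for 48 h in serum-free induction medium, top concentration 100 uM, half-log steps.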

Read-out in the next assay: BCL2L11 (gene 10018)
Description: LTEA_HepaRG_BCL2L11: Life Technologies and Expression Analysis (LTEA) Assay for Bcl-2 (BCL2L11) gene using HepaRG (AID 2283473). In a few lines: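 Human hepatic HepaRG cultures are treated 48 h with test chemicals (maximum 100 uM, 0.5% DMSO vehicle). Expression of BCL2L11 is measured by qRT-PCR against ACTB, GAPDH and POLR2A, with activity in either direction scored relative to vehicle.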

Read-out in assay [9]: Apolipoprotein A-V (APOA5) gene, APOA5 (gene 116519)
Description: LTEA_HepaRG_APOA5: Life Technologies and Expression Analysis (LTEA) Assay for Apolipoprotein A-V (APOA5) gene using HepaRG (AID 2283474). In a few lines:
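Concentration-response of APOA5 expression in HepaRG: eight half-log doses to 100 uM, 48 h, qRT-PCR normalized to ACTB/GAPDH/POLR2A, bidirectional fitting with 0.5% DMSO as baseline.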

Read-out in assay [10]: Bcl-2 (BID) gene, BID (gene 637)
Description: LTEA_HepaRG_BID: Life Technologies and Expression Analysis (LTEA) Assay for Bcl-2 (BID) gene using HepaRG (AID 2283476). In a few lines:
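HepaRG, 48 h exposure, 8-pt half-log series, top 100 uM, 0.5% DMSO vehicle, duplicates. Readout: BID mRNA by TaqMan qRT-PCR; housekeeping-normalized; bidirectional curve fit vs DMSO baseline.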

Read-out in the next assay: Caspase-3 (Homo sapiens) (UniProt P42574)
Description: LTEA_HepaRG_CASP3: Life Technologies and Expression Analysis (LTEA) Assay for cysteine-aspartic acid protease (CASP3) using HepaRG (AID 2283477). The method, boiled down: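 Transcript-level assay: CASP3 mRNA in human HepaRG after 48 h treatment, eight half-log concentrations from 100 uM in 0.5% DMSO, quantified by qRT-PCR.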

Read-out in assay [11]: Cytochrome P450 (CYP1A2), CYP1A2 (gene 1544)
Kind of assay: LTEA_HepaRG_CYP1A2: Life Technologies and Expression Analysis (LTEA) Assay for Cytochrome P450 (CYP1A2) using HepaRG (AID 2283479). In a few lines:
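In duplicate wells, HepaRG cultures maintained in 0.5% DMSO were treated 48 h across an 8-point, half-log series topping at 100 uM; phenobarbital (1 mM) served as induction control. Expression was read by qRT-PCR.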

Read-out in assay [12]: cysteine-aspartic acid protease (CASP8), CASP8 (gene 841)
Kind of assay: LTEA_HepaRG_CASP8: Life Technologies and Expression Analysis (LTEA) Assay for cysteine-aspartic acid protease (CASP8) using HepaRG (AID 2283480). In a few lines:
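CASP8 transcript measured by TaqMan qRT-PCR with ACTB/GAPDH/POLR2A normalization, after 48 h chemical exposure of HepaRG cells in serum-free induction medium. Eight concentrations, top 100 uM, half-log steps, 0.5% DMSO vehicle; fits in both directions versus DMSO.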

Read-out in assay [13]: Cytochrome P450 2C19 (Homo sapiens) (UniProt P33261)
Description: LTEA_HepaRG_CYP2C19: Life Technologies and Expression Analysis (LTEA) Assay for CYP2C19 using HepaRG (AID 2283482). The method, boiled down: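 Endpoint: CYP2C19 mRNA change, bidirectional fit vs 0.5% DMSO. Cells: HepaRG, 48 h exposure, eight-point series topping at 100 uM. Quantitation: qRT-PCR normalized to ACTB, GAPDH, POLR2A.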

Read-out in a further assay: CYP2C8 (gene 1558)
Description: LTEA_HepaRG_CYP2C8: Life Technologies and Expression Analysis (LTEA) Assay for CYP2C8 using HepaRG (AID 2283483). The method, boiled down: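 CYP2C8 expression measured by TaqMan qRT-PCR and normalized to three housekeeping genes. HepaRG cultures were treated for 48 h with an eight-point half-log series topping at 100 uM, vehicle 0.5% DMSO, duplicates; fitted both directions against DMSO.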

Read-out in assay [14]: Apoptosis regulator Bcl-2 (Homo sapiens) (UniProt P10415)
Description: LTEA_HepaRG_BCL2: Life Technologies and Expression Analysis (LTEA) Assay for Bcl-2 gene using HepaRG (AID 2283475). The method, boiled down: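 qRT-PCR read-out (Fluidigm TaqMan) of BCL2 transcript, normalised to three housekeeping genes, after 48 h chemical exposure of HepaRG cells; 8-point half-log series, top 100 uM, 0.5% DMSO vehicle. Gain or loss of signal fitted relative to DMSO baseline.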

Read-out in assay [15]: Cytochrome P450 (CYP2B6), CYP2B6 (gene 1555)
Kind of assay: LTEA_HepaRG_CYP2B6: Life Technologies and Expression Analysis (LTEA) Assay for Cytochrome P450 (CYP2B6) using HepaRG (AID 2283481). In a few lines: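 Human HepaRG, 48 h dosing, 0.5% DMSO vehicle, top dose 100 uM. CYP2B6 transcript by qRT-PCR, housekeeping-normalized, bidirectional curve fit.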

Read-out in assay [16]: Cytochrome P450 (CYP24A1), CYP24A1 (gene 1591)
Description: LTEA_HepaRG_CYP24A1: Life Technologies and Expression Analysis (LTEA) Assay for Cytochrome P450 (CYP24A1) using HepaRG (AID 2283478). In a few lines:
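Gene expression of CYP24A1 by TaqMan qRT-PCR in HepaRG after 48 h treatment, highest concentration 100 uM; activity fitted in both directions relative to DMSO vehicle.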

Molecules are shown by their SMILES. Calls of active or inactive are those of the source. The calls were made as follows: active = hit-call score of the fitted dose curve at least 0.9, where 1 is the maximum; inactive = score below 0.9.

Chain of Broad substrate specificity ATP-binding cassette transporter ABCG2 (Homo sapiens) (Q9UNQ0 whole entry, looked up): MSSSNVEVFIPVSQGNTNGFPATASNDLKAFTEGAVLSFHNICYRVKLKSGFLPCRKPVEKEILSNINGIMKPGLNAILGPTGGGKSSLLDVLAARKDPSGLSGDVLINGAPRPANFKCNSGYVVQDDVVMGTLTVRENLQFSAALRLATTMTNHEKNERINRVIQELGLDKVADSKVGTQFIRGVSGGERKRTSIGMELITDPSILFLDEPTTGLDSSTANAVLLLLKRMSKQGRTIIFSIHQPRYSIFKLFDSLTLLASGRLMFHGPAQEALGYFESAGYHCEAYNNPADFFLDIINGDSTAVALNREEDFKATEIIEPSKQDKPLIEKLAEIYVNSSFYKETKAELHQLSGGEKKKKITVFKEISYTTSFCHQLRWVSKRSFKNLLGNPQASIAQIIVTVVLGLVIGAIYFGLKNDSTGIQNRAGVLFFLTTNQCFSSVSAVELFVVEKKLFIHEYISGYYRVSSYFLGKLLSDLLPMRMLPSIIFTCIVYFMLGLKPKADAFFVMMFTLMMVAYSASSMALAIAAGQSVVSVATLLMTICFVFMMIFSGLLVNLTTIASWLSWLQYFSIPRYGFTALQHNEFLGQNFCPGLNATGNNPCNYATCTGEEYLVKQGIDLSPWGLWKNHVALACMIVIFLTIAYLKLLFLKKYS
Chain of Cytochrome P450 2C19 (Homo sapiens) (P33261 whole entry, looked up): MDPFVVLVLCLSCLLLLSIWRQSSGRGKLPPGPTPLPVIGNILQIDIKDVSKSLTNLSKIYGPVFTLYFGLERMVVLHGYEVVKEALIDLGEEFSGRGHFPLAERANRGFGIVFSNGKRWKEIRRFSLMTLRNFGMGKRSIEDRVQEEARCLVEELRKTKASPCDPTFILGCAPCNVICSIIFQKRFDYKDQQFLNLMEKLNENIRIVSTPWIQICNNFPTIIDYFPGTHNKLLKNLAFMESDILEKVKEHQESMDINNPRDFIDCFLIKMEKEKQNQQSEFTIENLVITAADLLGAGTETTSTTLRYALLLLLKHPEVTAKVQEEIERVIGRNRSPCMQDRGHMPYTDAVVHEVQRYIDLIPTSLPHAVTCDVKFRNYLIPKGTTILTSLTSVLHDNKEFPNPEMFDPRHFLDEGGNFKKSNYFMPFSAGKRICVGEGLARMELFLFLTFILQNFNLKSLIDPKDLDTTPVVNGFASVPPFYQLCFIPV
Chain of Caspase-3 (Homo sapiens) (P42574 whole entry, looked up): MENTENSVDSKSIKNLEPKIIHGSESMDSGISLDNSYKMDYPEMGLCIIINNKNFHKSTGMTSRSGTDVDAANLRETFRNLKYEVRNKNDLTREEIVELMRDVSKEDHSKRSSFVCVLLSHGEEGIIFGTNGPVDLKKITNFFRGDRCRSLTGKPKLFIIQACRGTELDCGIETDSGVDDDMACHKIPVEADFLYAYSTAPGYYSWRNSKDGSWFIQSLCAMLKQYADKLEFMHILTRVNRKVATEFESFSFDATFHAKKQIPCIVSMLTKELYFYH
Chain of Apoptosis regulator Bcl-2 (Homo sapiens) (P10415 whole entry, looked up): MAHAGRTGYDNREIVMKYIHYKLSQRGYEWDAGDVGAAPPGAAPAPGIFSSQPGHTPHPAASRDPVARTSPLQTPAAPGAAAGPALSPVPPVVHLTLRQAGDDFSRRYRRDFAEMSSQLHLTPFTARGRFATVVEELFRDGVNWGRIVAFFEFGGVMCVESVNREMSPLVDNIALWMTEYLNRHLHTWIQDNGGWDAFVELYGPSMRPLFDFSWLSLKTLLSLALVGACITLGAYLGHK

Usually AC50 stands for the concentration giving half of the maximal activity seen. In the case of `CC(C)(C)C(O)(CCc1ccc(Cl)cc1)Cn1cncn1` (centres undefined), the molecule was called inactive (in assay [1]; in assay [2]; in assay [4]; in assay [6]; in [7]; with BCL2L11 (gene 10018)). The molecule was called inactive (in [10]; with Caspase-3 (Homo sapiens); in [12]). Besides, the AC50 is 6.24 µM (active) in assay [3]; 80.3 µM (active) in [5]; 62.2 µM (active) in [8]; 79.4 µM (active) in [9]; 2.92 µM (active) in [11]; 12.1 µM (active) in assay [13]. For the same molecule, the half-maximal activity concentration (AC50) with CYP2C8 (gene 1558) is 11.4 µM (active).

For `Nc1ccc(Oc2ccc(N)cc2)cc1`, the molecule was classed as inactive in assay [2], in assay [3], in assay [4], in assay [5], in [6] and in [7]. In addition, the molecule was classed as inactive (in assay [8]; with BCL2L11 (gene 10018); in assay [9]; in [14]; in assay [10]; with Caspase-3 (Homo sapiens)). Also, the call (in [12]; in assay [13]; with CYP2C8 (gene 1558)) was inactive. Also, the AC50 in [11] is 40.7 µM (active).

With `CNC(=O)Oc1cccc2c1OC(C)(C)C2`, the result in [1], in assay [2], in assay [3], in assay [4], in [5] and in assay [6] was inactive. Also, the outcome (in [7]; with BCL2L11 (gene 10018); in assay [9]; in [10]; in the assay with Caspase-3 (Homo sapiens); in assay [11]) was inactive. The outcome (in assay [12]; with CYP2C8 (gene 1558)) was inactive. Besides, the AC50 in assay [8] was 9.92 µM (active); in assay [15], 3.94 µM (active); in [13], 17.4 µM (active).

For the molecule `C[C@]12C=CC3=C4CCC(=O)C=C4CC[C@H]3[C@@H]1CC[C@@H]2O`, the molecule was called inactive (in [1]; in [2]; in assay [3]; in [4]; in assay [6]; with BCL2L11 (gene 10018)). In addition, the call (in [9]; in assay [10]; with Caspase-3 (Homo sapiens); in [11]; in assay [12]) was inactive. In addition, the AC50 is 24.4 µM (active) in assay [5], 68.2 µM (active) in assay [7], 50 µM (active) in [8] and 65.3 µM (active) in assay [13].

As for `CC(C)(C)OOC(C)(C)CCC(C)(C)OOC(C)(C)C`, the molecule was classed as inactive in assay [1], in assay [2], in assay [3], in assay [4], in assay [5] and in [6]. In addition, the call (in [7]; in assay [8]; with BCL2L11 (gene 10018); in assay [9]; in assay [11]; in assay [15]) was inactive. Besides, the result (in assay [13]; with CYP2C8 (gene 1558)) was inactive.

As to `CCCCCCCCn1sccc1=O`, the result in assay [1], in assay [2], in assay [3], in assay [5], in [6] and in assay [7] was inactive. Besides, the outcome (with BCL2L11 (gene 10018); in [10]; in the assay with Caspase-3 (Homo sapiens); in assay [16]; in assay [11]; in assay [12]) was inactive. Further, the AC50 in [4] is 83.8 µM (active); in assay [8], 79.5 µM (active); in [9], 82.9 µM (active); in [15] it was 87 µM (active); in assay [13] it was 81.8 µM (active); with CYP2C8 (gene 1558), 85.9 µM (active).

For `CC(C)(OOC(C)(C)c1ccccc1)c1ccccc1`, the AC50 in assay [1] is 50 µM (active); in assay [15] it was 7.24 µM (active); in assay [13], 30 µM (active); in the assay with CYP2C8 (gene 1558) it was 25.4 µM (active). For the same molecule, the result in assay [2], in assay [3], in [4], in [5], in assay [6] and in assay [7] was inactive. The outcome (in [8]; with BCL2L11 (gene 10018); in [9]; in assay [10]; in the assay with Caspase-3 (Homo sapiens); in assay [16]) was inactive. For the same molecule, the result in [11] and in [12] was inactive.
